Drawing on PubChem BioAssay, this text covers outcome and fluorescence, percent of control (lower = inhibition) for 40 compounds.

Entries with a potency or affinity are not part of this list. Activity calls are given as the source filed them.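 The calls were made as follows, unless noted: active = fitted half-maximal concentration within the tested range, moderate curve steepness, significant signal drop, and little compound fluorescence or bead-linkage interference; inactive = the rest.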

Chain of Cell division control protein 42 homolog (Homo sapiens) (P60953 whole entry, looked up): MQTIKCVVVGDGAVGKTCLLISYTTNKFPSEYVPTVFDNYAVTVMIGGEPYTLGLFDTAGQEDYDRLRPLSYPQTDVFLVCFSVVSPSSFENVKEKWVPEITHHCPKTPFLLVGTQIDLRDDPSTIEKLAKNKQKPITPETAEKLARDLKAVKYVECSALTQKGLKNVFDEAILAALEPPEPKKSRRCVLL

One test addresses Cell division control protein 42 homolog (Homo sapiens) (UniProt P60953). As to the kind of experiment: activated mutant Cdc42 GTP-binding inhibitors, dose response, biochemical, multiplex bead flow cytometry, Bodipy-FL-GTP (AID 1333;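 active = fitted half-maximal concentration within the tested dose range, moderate curve steepness, a statistically real signal drop, and little compound fluorescence or tag-binding interference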). The note with it: bead-based flow cytometry; series mostly up to 100 µM. On the technique in general: A flow cytometer gives signals particle by particle.
As to `CC(=O)OC(C(=O)NC1CCCCC1)c1ccc(Cl)cc1` (centres undefined), the outcome was inactive.

As to `CCN1C(=O)/C(=C/C=C2/Sc3ccc4ccccc4c3N2CCO)SC1=S`, the outcome was inactive.

As to `CCN1CCN(c2nc3c(c(=O)n(C)c(=O)n3C)n2Cc2cccc3ccccc23)CC1`, the result was inactive.

`O=C(O)c1cc2ccccc2nc1OCCc1ccccc1`: the call was inactive.

For the compound `C=CCc1ccccc1OCc1cccc(C(=O)O)c1`, the compound was classed as inactive.

For the compound `O=[N+]([O-])c1ccc(/C=C/C2=NN(c3ccccc3)C(c3ccco3)C2)cc1` (centres undefined), the compound was called inactive.

For the compound `N=c1oc2ccc3ccccc3c2cc1-c1nc(-c2ccccc2)cs1`, the call was inactive.

As for `N#CC(C#N)=C(Nc1ccc(F)cc1)SCc1cccc(Br)c1`, the call was inactive.

With `N#C/C(=C\c1ccc(-c2ccc(C(=O)O)cc2)o1)c1nc2ccccc2[nH]1`, the outcome was inactive.

Consider `CCN(CC)S(=O)(=O)c1ccc2c(c1)c(=O)c(C(=O)N1CCc3ccccc3C1)cn2C`, for which the outcome was inactive.

On to `CCOC(=O)C1=NN(c2ccc(C)cc2)CC1C(=O)OC` (centres undefined), for which the outcome was inactive.

In the case of `O=C(NC1CCCCC1)C(c1ccco1)N(Cc1ccco1)C(=O)c1ccco1` (centres undefined), the outcome was inactive.

Turning to `C=C(C)COc1ccc(-c2n[nH]c(C)c2-c2ccc(Br)cc2)c(O)c1`, the compound was called inactive.

As for `O=S(=O)(Cc1ccccc1)c1ccccc1-c1nnc(-c2ccccc2)o1`, the call was inactive.

Regarding `CCOC(=O)Cn1nnnc1CN(Cc1cccs1)Cc1cc2cc(C)ccc2[nH]c1=O`, the outcome was inactive.

Regarding `CC(=O)Nc1ccc(NC(=O)CCn2nnc3ccccc32)cc1`, the compound was classed as inactive.

Regarding `COc1ccc(CNc2nc3ccccc3n2Cc2ccc(C)cc2)cc1OC`, the call was inactive.

For `O=C(O)c1ccccc1C(=O)OCc1ccc(F)cc1F`, the call was inactive.

Take `COc1ccc2oc(COc3ccccc3)c(C(=O)O)c2c1`: the call was inactive.

Take `CCOc1ccc(-n2c(-c3ccco3)n[nH]c2=S)cc1`: the outcome was inactive.

On to `OC(c1ccc(OCc2ccccc2)cc1)c1nnc(-c2ccccc2)o1` (centres undefined), for which the call was inactive.

`COc1ccc(-c2c3c(nc4sc5c(=O)[nH]c(C)nc5c24)CCC3)cc1`: the compound was classed as inactive.

With `O=C(COc1ccccc1-c1ccccc1)N/N=C/c1ccncc1`, the outcome was inactive.

The target is the same in the next test. Put plainly: wildtype Cdc42 GTP-binding inhibitors, dose response, biochemical, multiplex bead flow cytometry, Bodipy-FL-GTP (AID 1334). As to conditions: bead-based flow cytometry, Bodipy-FL-GTP binding to GST-Cdc42; at 100 µM (top of the series) unless noted.
As to `CCOc1cc(/C=N/NC(=O)CSc2cccc3cccnc23)ccc1O`, the fluorescence, percent of control (lower = inhibition) came to 35.6%.

As to `CCCCNc1nc(=S)[nH]c2cc(OC)c(OC)cc12`, the fluorescence, percent of control (lower = inhibition) turned out to be 37.9%.

Regarding `CSc1nc2ccc(NC(=O)C3CC(=O)N(Cc4ccco4)C3)cc2s1` (centres undefined), the fluorescence, percent of control (lower = inhibition) stood at 34%.

On to `CN1CCN(c2ccccc2NC(=O)c2ccc(-c3cccc([N+](=O)[O-])c3)o2)CC1`, for which the fluorescence, percent of control (lower = inhibition) is 40.2%.

On to `COc1ccc(CNc2nc3c(c(=O)n(Cc4ccc(Cl)cc4)c(=O)n3C)n2C)cc1`, for which the fluorescence, percent of control (lower = inhibition) came to 29.3%.

On to `Cc1ccc(-c2noc(CN3C(C)CCCC3C)n2)cc1` (centres undefined), for which the fluorescence, percent of control (lower = inhibition) is 51.1%.

Regarding `O=C(COc1ccccc1/C=C\c1[nH]c(=O)[nH]c(=O)c1[N+](=O)[O-])Nc1ccccc1`, the fluorescence, percent of control (lower = inhibition) was determined as 29.1%.

For the compound `Oc1ccc(C2=Nn3c(nnc3-c3ccco3)SC2)cc1O`, the fluorescence, percent of control (lower = inhibition) was found to be 25.1%.

As to `Cc1ccc(OCc2ccc(C(=O)O)o2)cc1C`, the fluorescence, percent of control (lower = inhibition) came to 61.7%.

In the case of `C=CCn1c(-c2csc(-c3ccc(Cl)cc3)n2)n[nH]c1=S`, the fluorescence, percent of control (lower = inhibition) stood at 40.8%.

Consider `O=C(O)COc1ccccc1/C=N/Nc1ccc(S(=O)(=O)Nc2ccc(Cl)cc2)cc1[N+](=O)[O-]`, for which the fluorescence, percent of control (lower = inhibition) turned out to be 28.1%.

Regarding `O=C1c2ccccc2C(=O)N1CCCCN(C(=O)c1cc2ccccc2oc1=O)c1ccc(Cl)cc1`, the fluorescence, percent of control (lower = inhibition) was found to be 51.3%.

In the case of `Cn1c(SCC(=O)Nc2cc(C(C)(C)C)nn2-c2ccccc2)nc2ccccc21`, the fluorescence, percent of control (lower = inhibition) turned out to be 46.2%.

`CCCCCCNc1cc2n(c(=O)n1)CCc1cc(OC)c(OC)cc1-2`: the fluorescence, percent of control (lower = inhibition) is 44.7%.

For `Nc1c([N+](=O)[O-])cc(-c2cnc[nH]2)cc1[N+](=O)[O-]`, the fluorescence, percent of control (lower = inhibition) was determined as 38.5%.

As to `CC(=O)Oc1cccc(C#CC(=O)c2ccc([N+](=O)[O-])cc2)c1`, the fluorescence, percent of control (lower = inhibition) turned out to be 35.4%.

As for `CCc1nnc(NC(=O)CCC(=O)N2CCN(c3ccccn3)CC2)s1`, the fluorescence, percent of control (lower = inhibition) was 94%.

Consider `CC(=O)OC(C(=O)NC1CCCCC1)c1ccc(Cl)cc1` (centres undefined), for which the fluorescence, percent of control (lower = inhibition) was 34.5%.

Turning to `CCN1C(=O)/C(=C/C=C2/Sc3ccc4ccccc4c3N2CCO)SC1=S`, the fluorescence, percent of control (lower = inhibition) was 27.6%.

Consider `CCN1CCN(c2nc3c(c(=O)n(C)c(=O)n3C)n2Cc2cccc3ccccc23)CC1`, for which the fluorescence, percent of control (lower = inhibition) was 43.1%.

For `O=C(O)c1cc2ccccc2nc1OCCc1ccccc1`, the fluorescence, percent of control (lower = inhibition) was determined as 55.8%.

Regarding `C=CCc1ccccc1OCc1cccc(C(=O)O)c1`, the fluorescence, percent of control (lower = inhibition) is 78.7%.

For `O=[N+]([O-])c1ccc(/C=C/C2=NN(c3ccccc3)C(c3ccco3)C2)cc1` (centres undefined), the fluorescence, percent of control (lower = inhibition) was 135%.

Consider `N=c1oc2ccc3ccccc3c2cc1-c1nc(-c2ccccc2)cs1`, for which the fluorescence, percent of control (lower = inhibition) is 32.3%.

For `N#CC(C#N)=C(Nc1ccc(F)cc1)SCc1cccc(Br)c1`, the fluorescence, percent of control (lower = inhibition) amounted to 45.8%.

For the compound `N#C/C(=C\c1ccc(-c2ccc(C(=O)O)cc2)o1)c1nc2ccccc2[nH]1`, the fluorescence, percent of control (lower = inhibition) was found to be 168%.
